Our source for the inhibition values is PubChem BioAssay AID588664 (The Scripps Research Institute Molecular Screening Center, 2011).

As a reminder, the inhibition is the change of the read-out against control, counted positive when it falls.

In all, about 360,000 compounds went through this assay and about 1,400 (0.39%) were called active. Rule as the data show it: active = inhibition above about 5% (passing the limit was not always enough); inactive = the rest. The sample as a whole holds a higher share of actives than the screen did.

Sequence of Tyrosine-protein kinase ABL1 (Homo sapiens) + Ras and Rab interactor 1 (Homo sapiens) (P00519 whole entry, looked up): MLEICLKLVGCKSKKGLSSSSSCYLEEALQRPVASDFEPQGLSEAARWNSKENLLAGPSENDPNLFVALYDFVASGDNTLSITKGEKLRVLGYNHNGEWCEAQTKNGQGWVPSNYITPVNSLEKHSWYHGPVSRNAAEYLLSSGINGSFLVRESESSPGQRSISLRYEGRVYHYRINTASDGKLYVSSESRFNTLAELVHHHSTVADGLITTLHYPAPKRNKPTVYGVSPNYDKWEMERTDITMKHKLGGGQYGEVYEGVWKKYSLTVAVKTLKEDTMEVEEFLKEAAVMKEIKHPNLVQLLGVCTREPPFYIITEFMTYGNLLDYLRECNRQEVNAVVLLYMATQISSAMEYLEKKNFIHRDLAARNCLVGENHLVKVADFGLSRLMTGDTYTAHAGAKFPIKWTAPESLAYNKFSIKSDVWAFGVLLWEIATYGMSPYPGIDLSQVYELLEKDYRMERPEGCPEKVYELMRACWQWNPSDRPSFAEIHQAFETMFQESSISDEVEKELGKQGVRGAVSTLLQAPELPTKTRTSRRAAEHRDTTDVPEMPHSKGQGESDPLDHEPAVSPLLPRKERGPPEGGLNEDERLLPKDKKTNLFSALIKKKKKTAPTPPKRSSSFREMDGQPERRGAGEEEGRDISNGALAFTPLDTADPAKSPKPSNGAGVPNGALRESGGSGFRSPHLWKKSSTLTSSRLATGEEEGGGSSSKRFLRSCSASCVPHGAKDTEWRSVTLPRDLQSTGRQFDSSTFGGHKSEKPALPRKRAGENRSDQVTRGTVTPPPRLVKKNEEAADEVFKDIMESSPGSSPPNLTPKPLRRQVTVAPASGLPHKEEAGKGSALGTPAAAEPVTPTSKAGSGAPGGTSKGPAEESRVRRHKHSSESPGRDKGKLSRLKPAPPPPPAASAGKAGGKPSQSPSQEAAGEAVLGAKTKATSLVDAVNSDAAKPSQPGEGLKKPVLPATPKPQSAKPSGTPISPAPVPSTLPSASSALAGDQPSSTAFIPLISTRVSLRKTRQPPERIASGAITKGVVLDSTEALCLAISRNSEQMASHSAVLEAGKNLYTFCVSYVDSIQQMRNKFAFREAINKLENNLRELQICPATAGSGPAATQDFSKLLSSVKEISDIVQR
Sequence of Tyrosine-protein kinase ABL1 (Homo sapiens) + Ras and Rab interactor 1 (Homo sapiens) (Q13671 whole entry, looked up): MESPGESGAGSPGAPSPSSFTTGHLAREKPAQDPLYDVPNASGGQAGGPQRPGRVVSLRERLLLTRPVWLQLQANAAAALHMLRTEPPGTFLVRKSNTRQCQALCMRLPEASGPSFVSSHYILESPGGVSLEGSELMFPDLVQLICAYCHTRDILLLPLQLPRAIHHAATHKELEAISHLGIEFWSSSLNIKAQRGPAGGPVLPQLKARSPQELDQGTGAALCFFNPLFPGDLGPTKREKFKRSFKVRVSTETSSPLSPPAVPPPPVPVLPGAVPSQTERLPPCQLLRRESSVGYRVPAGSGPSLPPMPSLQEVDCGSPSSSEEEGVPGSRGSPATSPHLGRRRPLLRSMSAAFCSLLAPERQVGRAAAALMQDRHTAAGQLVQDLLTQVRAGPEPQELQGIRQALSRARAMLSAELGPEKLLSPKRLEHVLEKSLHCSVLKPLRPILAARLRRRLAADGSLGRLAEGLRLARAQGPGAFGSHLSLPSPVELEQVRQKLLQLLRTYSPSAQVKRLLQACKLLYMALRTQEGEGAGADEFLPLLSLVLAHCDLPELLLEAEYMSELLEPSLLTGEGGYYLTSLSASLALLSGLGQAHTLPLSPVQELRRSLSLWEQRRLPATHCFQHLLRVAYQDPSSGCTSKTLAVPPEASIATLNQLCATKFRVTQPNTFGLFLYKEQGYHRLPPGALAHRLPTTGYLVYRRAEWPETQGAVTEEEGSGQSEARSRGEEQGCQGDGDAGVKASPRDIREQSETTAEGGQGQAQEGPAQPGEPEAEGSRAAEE

The assay has as its target Tyrosine-protein kinase ABL1 (Homo sapiens) + Ras and Rab interactor 1 (Homo sapiens) (UniProt P00519+Q13671). The assay is described as follows: inhibitors of Rin1-Abl protein binding, primary screen, biochemical, TR-FRET (AID 588664). The note with it: at 7.35 µM, hits give high values.
For `CN(C(=O)c1cccc(NC(=O)Cc2ccc(NC(=O)C3CCN(C(=O)C4CCCCC4)CC3)cc2)c1)C1CCC1`, the inhibition is 0.86% (inactive).

As to `C[C@H](CO)N1C[C@H](C)[C@@H](CN(C)C(=O)C2CCCCC2)OCc2cnnn2CCCC1=O`, the inhibition is -1.65% (inactive).

For `CC(C)Cn1c(N2CCN(C(=O)/C=C/c3ccccc3)CC2)nc2ccccc21`, the inhibition was 0.97% (inactive).

For `CCOc1ccc(NC(=O)CC2NCCNC2=O)cc1` (stereo not given), the inhibition is 0.97% (inactive).

As for `Oc1cccc2cc(-c3ccncc3)cnc12`, the inhibition was 13.3% (active).

As for `Nc1nc2cc(Cl)ccc2n1N`, the inhibition is -1.62% (inactive).

Consider `O=c1c2c(nc3n1CCCCC3)sc1c(O)cccc12`, for which the inhibition was 12.3% (active).

For `Cc1cccc(N)c1SC1CCCCC1O` (stereo not given), the inhibition is -2.16% (inactive).

`CC(OC(=O)c1ccccc1NCCO)C(=O)Nc1ccnn1C(C)C` (stereo not given): the inhibition is 44.6% (active).

For `CSc1ncnc2c1ncn2CCCNCC1CCCCC1`, the inhibition is -2.89% (inactive).

Turning to `O=c1ccc2c(-c3ccccc3S(=O)(=O)O)c3ccc(O)c(O)c3oc-2c1O`, the inhibition was 52.3% (active).

As for `O=S1(=O)CCN(C2CCCCCCCCCCC2)CC1`, the inhibition is 1.94% (inactive).

Take `COc1ccc(Cl)cc1-n1c(=S)sc2c(=O)n(-c3ccc(F)cc3)c(SCC(=O)O)nc21`: the inhibition is 3.75% (inactive).

For `CN(C)C=NC(=O)c1cccn1-c1ncc(C(F)(F)F)cc1Cl`, the inhibition was 1.65% (inactive).

Take `Cc1ccccc1N1CCN(CC(=O)NCc2ccc(Cl)cc2)CC1`: the inhibition is 1.14% (inactive).

With `Cc1cccc(OCc2nnc(SCc3nc4cc(C(F)(F)F)ccc4c(=O)[nH]3)o2)c1`, the inhibition is 4.23% (inactive).

Take `O=C(NCCc1ccc(C(F)(F)F)cc1)c1ccc2c(c1)OCO2`: the inhibition is -1% (inactive).

In the case of `COc1ccc(-c2c(C)nn3c(N4CCC(C(=O)N5CCCCC5)CC4)cc(C)nc23)cc1OC`, the inhibition is -0.97% (inactive).

`Cc1ccc(C)c(NC(=O)CN(C)C(=O)COc2ccc3ccccc3c2)c1`: the inhibition is 0.05% (inactive).

For the compound `O=C(CN1CCN(c2ccc(Cl)cc2)CC1)NCc1cccs1`, the inhibition is -1.08% (inactive).

As for `OCC(CO)(CO)NCc1ccc(-c2ccccc2)cc1`, the inhibition was -1.05% (inactive).

With `Oc1c(C(c2ccccn2)N2CCOCC2)ccc2cccnc12` (stereo not given), the inhibition is 27% (active).

In the case of `Cc1sc2ncn(CC(=O)NCCN(C)C)c(=O)c2c1S(=O)(=O)N1CCC(C)CC1`, the inhibition is -2.5% (inactive).

For `CCOC(=O)CN(C(=O)COc1nc(-c2ccccc2)cc(C)c1C#N)c1ccc(F)cc1`, the inhibition is -3.22% (inactive).

With `O=c1c2ccccc2ccc2ccc(P(=O)(O)O)cc12`, the inhibition is 0.55% (inactive).

As to `O=C(CCNC(=O)c1ccc([N+](=O)[O-])cc1)NC1CCCCC1`, the inhibition was -2.29% (inactive).

With `CCc1ccc(CN(C)C(C)C(=O)Nc2ccc(S(=O)(=O)N3CCCC3)cc2)cc1` (stereo not given), the inhibition was 12.4% (active).

Take `Cc1cc(C)c(C=NNc2nc3c([nH]2)c(=O)n(C)c(=O)n3C)c(C)c1`: the inhibition was 4.38% (inactive).

In the case of `CCOC(=O)N1CCN(Cc2oc(CO)cc(=O)c2O)CC1`, the inhibition was 1.56% (inactive).

In the case of `CCc1ccccc1NC(=S)N(CCN1CCCCCC1)Cc1ccco1`, the inhibition is -2.14% (inactive).

Take `COc1cccc(COC(=O)C2CCN(S(=O)(=O)c3ccc(Cl)cc3)CC2)c1OC`: the inhibition was 3.29% (inactive).

Regarding `CN(CC(=O)Nc1ccc(S(=O)(=O)N2CCCC2)cc1)Cc1ccc(Cl)c(Cl)c1`, the inhibition is -4.78% (inactive).

Consider `O=S1(=O)CC(N2CCN(c3ccccn3)CC2)CN1Cc1ccc(F)cc1` (stereo not given), for which the inhibition is 1.04% (inactive).

As to `CCN(CC)S(=O)(=O)c1ccc(N(C)Cc2ccc(C(F)(F)F)cc2)nc1`, the inhibition is 0.97% (inactive).

As for `CCOc1cccc(-c2nnc(SCC(=O)NC3CC3)n2C)c1`, the inhibition was -0.29% (inactive).

For `Nc1nc2n(n1)C(c1ccco1)CC(c1ccc(Cl)c(Cl)c1)N2` (stereo not given), the inhibition was 6.57% (active).

`CC(OC(=O)/C=C/c1ccccc1)C(=O)Nc1ccc(C(N)=O)cc1` (stereo not given): the inhibition is 1.19% (inactive).

On to `O=C(c1cn(-c2ccccc2)nc1-c1cc2ccccc2oc1=O)N1CCOCC1`, for which the inhibition was 8.23% (active).

On to `Oc1ccc2ccc3cccc[n+]3c2c1`, for which the inhibition is -21.5% (inactive).

As to `COc1ccc(S(=O)(=O)N2CCCCC2)cc1NC(=O)COc1ccccc1`, the inhibition was 0.41% (inactive).

Take `C[C@@H]1CN([C@@H](C)CO)C(=O)CCCn2nncc2CO[C@H]1CN(C)C(=O)Nc1ccc(C(F)(F)F)cc1`: the inhibition is -1.77% (inactive).

Turning to `COc1ccc(CCC(=O)Nc2ccc(Cl)c(S(=O)(=O)N3CCOCC3)c2)cc1OC`, the inhibition is 0.12% (inactive).

As for `Cc1cc(C(F)(F)F)nn1CC(=O)N1CCCC1`, the inhibition is -1.33% (inactive).

Consider `CCOc1ccc(N(CC)S(=O)(=O)c2cccc3nsnc23)cc1`, for which the inhibition was -2.8% (inactive).

Turning to `C#CCN(N(C)c1ncc(C(F)(F)F)cc1Cl)S(=O)(=O)c1ccc2ccccc2c1`, the inhibition was 0.28% (inactive).

As for `CC(NS(=O)(=O)c1ccc(OCC(=O)N2CCCC2)cc1)c1ccccc1` (stereo not given), the inhibition was 1.07% (inactive).

On to `CC(C)CCC(=O)Nc1cc(S(=O)(=O)N2CCOCC2)ccc1N1CCCC1`, for which the inhibition is -1.79% (inactive).

On to `Cc1cc(-c2ccc(C)c(S(=O)(=O)NC(C)Cc3ccco3)c2)on1` (stereo not given), for which the inhibition is 4.85% (inactive).

In the case of `COCCNc1ncnc2c1ncn2[C@H]1CN(Cc2ccc(OC)cc2)C[C@@H](CO)O1`, the inhibition is -1.27% (inactive).

As for `C=CCN1C(=O)c2ccc(C(=O)N3CCC(C(=O)OCC)CC3)cc2C1=O`, the inhibition was 2.75% (inactive).

With `CN(C(=O)c1ccc(NC(=O)Cc2cccc(NC(=O)C3CCN(C(=O)c4ccccc4)CC3)c2)cc1)C1CC1`, the inhibition was 16.1% (active).

For the compound `COc1ccccc1C(=O)N1CCNC(=O)C1CC(=O)Nc1ccc(Cl)cc1` (stereo not given), the inhibition is 4.11% (inactive).

Consider `CCc1cc2c(N3CCN(c4nnc(CC)s4)CC3)ncnc2s1`, for which the inhibition was 7.4% (active).

Turning to `CC(CCO)Nc1nc2c([nH]1)c(=O)n(C)c(=O)n2C` (stereo not given), the inhibition is 7.16% (active).

Turning to `O=C1NC[C@@H](c2ccccc2)OC(=O)[C@H](Cc2ccc(F)cc2)CC/C=C/C[C@H]1CC(=O)N(CCO)Cc1ccccc1`, the inhibition was -0.64% (inactive).
